PubChem BioAssay AID434970 (Sanford-Burnham Center for Chemical Genomics, 2010)
Screen size: about 11,000 compounds; about 310 (2.8%) were called active. Cut-off read from the data, not from the text of the source: active = activity change below about -85%; inactive = the rest. Shown is part of a subset that was picked to be rich in actives.

Test system: intestinal alkaline phosphatase [Mus musculus]
Experiment: activators of mouse IAP, confirmation, biochemical, luminescence, single concentration (AID 434970)
Details: purified mouse IAP, CDP-Star luminescence, 30 min, at 10 µM; activation factor: measured here: IAP activation factor, stronger effect = higher value; activity change, negative = activation: stronger effect = lower value

Row | Structure (SMILES) | activation factor | activity change, negative = activation
1 | CCOc1ccc(CC(=O)OCN2C(=O)c3ccccc3C2=O)cc1 | 0.926 | 7.35% (inactive)
2 | CSc1nc2n(n1)C(c1cccc(F)c1)C(C(=O)Nc1ccc(C)cc1C)=C(C)N2 (stereo unspecified) | 0.93 | 6.95% (inactive)
3 | CCCCSCCCNC(=O)Nc1ccc(CC)cc1 | 1.39 | -38.9% (inactive)
4 | Cc1cc(C)cc(NC(=S)NCc2ccc3c(c2)OCO3)c1 | 1.81 | -80.9% (inactive)
5 | COc1ccc(NC(=O)NC2CC3CCCC(C2)N3Cc2ccccc2)cc1 (stereo unspecified) | 2.71 | -171% (active)
6 | CCCCNC(=O)C1CCN(C/C(C)=C/c2ccccc2)CC1 | 1.02 | -1.8% (inactive)
7 | COCCn1c(-c2cc(OC)c(OC)c(OC)c2)nc2oc3ccccc3c(=O)c2c1=O | 0.931 | 6.9% (inactive)
8 | O=C(Nc1ccccc1)Nc1ccc(-n2ccc(C(F)(F)F)n2)cc1 | 1.6 | -60% (inactive)
9 | Cc1ccc(OC(F)F)c(NC(=O)Nc2cccc(C(F)(F)F)c2)c1 | 1.6 | -60.4% (inactive)
10 | C#CCOCCOCCOCCNc1nc(N2CCN(C(=O)[C@H](Cc3cc4ccccc4[nH]3)n3cc([C@@H](N)CC(C)C)nn3)CC2)nc(N2CCN(C(=O)[C@H](Cc3cc4ccccc4[nH]3)n3cc([C@@H](N)CC(C)C)nn3)CC2)n1 | 1.61 | -60.9% (inactive)
11 | CCOC(=O)c1ccc(NC(=O)c2ccc3c(c2)OCO3)cc1 | 0.959 | 4.1% (inactive)
12 | O=C(NCC(=O)N(CC1CCCO1)C1(C(=O)NC2CCCC2)CCCCC1)c1ccccc1 (stereo unspecified) | 1.03 | -3.2% (inactive)
13 | COC(=O)c1oc2ccc(Cl)cc2c1N | 0.915 | 8.55% (inactive)
14 | COc1cccc(NC(=O)NC2CCCCCCC2)c1 | 2.67 | -167% (active)
15 | CC(=O)Nc1ccc(Nc2nc(C)nc3c2oc2ccccc23)cc1 | 1.01 | -1.3% (inactive)
16 | CCn1c(SCC(=O)Nc2nccs2)nnc1-c1cc2cccc(OC)c2o1 | 0.881 | 11.9% (inactive)
17 | O=C(Nc1cccc(Cl)c1)Nc1nnc(-c2ccccc2)o1 | 1.02 | -2.05% (inactive)
18 | Cc1oc(S(=O)(=O)N2CCCCC2)cc1NC(=O)Nc1ccc(Cl)cc1 | 1.42 | -41.8% (inactive)
19 | C[C@H](CO)N1C[C@H](C)[C@@H](CN(C)S(=O)(=O)c2cccs2)Oc2ccc(NC(=O)Nc3ccc4c(c3)OCO4)cc2C1=O | 1.88 | -87.5% (inactive)
20 | COc1ccc(OC)c(NC2=NC3(CCCCC3)N=C(N)N2)c1 | 1.17 | -16.5% (inactive)
21 | O=C(CN(Cc1ccccc1F)C(=O)Cn1nnc(-c2cccs2)n1)NC1CCCCC1 | 1.22 | -22.1% (inactive)
22 | Cc1ccc(OCCn2cnc3c(N)ncnc32)cc1 | 0.932 | 6.8% (inactive)

Row | Structure (SMILES) | activation factor | activity change, negative = activation
23 | O=C(NC1CCN(Cc2ccc(Cl)cc2)CC1)c1cn(-c2ccccc2)nc1-c1cccnc1 | 1.6 | -60.3% (inactive)
24 | O=C(CC1Sc2ccccc2NC1=O)OCC(=O)N1CCc2ccccc21 (stereo unspecified) | 1.11 | -10.6% (inactive)
25 | COc1ccc2[nH]c3c(c2c1)CCN1C(=O)C(CC(=O)NCCN2CCOCC2)C[C@H](C(=O)N2CCOCC2)[C@@]31CCC1CCCC1 (stereo partly specified) | 1.04 | -4.1% (inactive)
26 | Cc1ccc(C)c(CN2CCC(CNC(=O)Nc3ccc(F)c(Cl)c3)CC2)c1 | 1.98 | -97.9% (active)
27 | CCc1ccc(NC(=O)NC2CCCCCCC2)cc1 | 3.13 | -213% (active)
28 | COc1ccccc1-c1cc(C(F)(F)F)nc(N2CCCC2)n1 | 0.939 | 6.15% (inactive)
29 | CC(=O)NCC(=O)N(c1c(C)n(C)n(-c2ccccc2)c1=O)C1(C(=O)NC2CCCC2)CCCCC1 | 0.98 | 2.05% (inactive)
30 | Cc1cc(C)cc(NC(=O)Nc2ccccc2N2CCCCC2)c1 | 2.12 | -112% (active)
31 | CC(C)c1ccc(CN2CCC(C(=O)NCc3cccnc3)CC2)cc1 | 1.04 | -4.3% (inactive)
32 | CCc1cc(Cn2nc(-c3ccccc3)cc2C(=O)NCc2ccccc2OC)on1 | 1.99 | -99.1% (active)
33 | FC(F)Oc1ccc(NC(=S)NC2CCCCCCC2)cc1 | 1.38 | -38% (inactive)
34 | Cc1oc(-c2ccc(Cl)cc2)nc1CN1CCC(C(=O)NCc2cccs2)CC1 | 1.19 | -19.5% (inactive)
35 | CC(O)[C@H](NC(=O)C1(c2ccccc2)CCN(C(=O)OC(C)(C)C)CC1)C(=O)O (stereo partly specified) | 1.15 | -15.3% (inactive)
36 | Cc1ccc(NC(=O)NCC2CCN(Cc3cccc(Cl)c3)CC2)c(Cl)c1 | 2.2 | -120% (active)
37 | c1ccc(-n2nnnc2SCc2cccc3nsnc23)cc1 | 0.908 | 9.2% (inactive)
38 | CCNS(=O)(=O)c1ccc(NC(=O)Nc2cccc(C(F)(F)F)c2)cc1 | 1.77 | -76.7% (inactive)
39 | COc1ccc2cc(C[C@@H]3CC[C@@H](CO)O3)ccc2c1 | 1.04 | -4.15% (inactive)
40 | O=C(Nc1ccc2c(c1)N(Cc1ccccc1)C(=O)c1ccccc1S2)NC1CC1 | 2.45 | -145% (active)
41 | CCOC(=O)C1=CNS(=O)(=O)NC1c1cccc(O)c1 (stereo unspecified) | 1.05 | -5.15% (inactive)
42 | CCOC(=O)N1CCN(S(=O)(=O)c2ccc3c(c2)SCC(=O)N3)CC1 | 1.06 | -6.25% (inactive)
43 | COc1cccc(OC)c1C(=O)Nc1cccc(C(C)=O)c1 | 0.983 | 1.65% (inactive)
